IL1B secr inh = blocks inflammasome-driven IL-1 beta release; THP-1 LPS/ATP IL-1B secretion, AlphaLISA, 16 h; stronger effect = lower value; activity change, % at 57.5 µM; hit rate 4.7% among 360,000; AID 743279; in the data active means activity change below about -50%; inconclusive means mostly about -30% to -49%; further: on the % scale 0 is the no-effect control and ±100 the full control effect
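THP-1 cells pretreated 1 hr with compounds (up to 57.5 uM final), then stimulated with LPS (250 ng/mL final) plus ATP (1.25 mM final); secreted IL-1B measured by AlphaLISA after 16 hr, decreased signal indicating inhibition.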
MCF10A rereplic = DNA re-replication induction in MCF 10a cells; AID 624296; Potency, µM (highest dose often 46.1 µM), for the others: at the top dose activity, positive = re-replication, usual class: activators; MCF 10A DNA re-replication, Hoechst nuclear intensity, 48 h; hit rate 2.9% among 350,000; further: potency means the concentration at half of the fitted maximal effect; % of control where 0% means no effect; nearly all actives have a fitted effect of over 50% in size
KB-V1 MDR tox = kills drug-selected multidrug resistant KB-V1 cells; KB-V1 MDR cells viability, CellTiter-Glo, 72 h; Potency, µM (top dose mostly 46.1 µM), most hits filed as cytotoxic; hit rate 3.4% among 400,000; further: potency means the concentration at half of the fitted maximal effect; on the % scale 0 is the no-effect control and ±100 the full control effect; nearly all actives have a fitted effect of over 60% in size
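Following 72 h at 37 degrees C with compound, KB-V1 cell viability was read by CellTiter-Glo luminescence, medium being phenol-red-free DMEM plus 10% FBS; concentration-response parameters came from normalized, curve-fitted qHTS data.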
KB-3-1 tox = KB-3-1 parental cell cytotoxicity. KB-3-1 viability, CellTiter-Glo ATP luminescence, 72 h. Potency, µM (titrated, usually from 46.1 µM), most hits filed as cytotoxic. hit rate 1.4% among 400,000. AID 1347075; further: potency means the concentration at half of the fitted maximal effect; on the % scale 0 is the no-effect control and ±100 the full control effect; nearly all actives have a fitted effect of over 60% in size
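Multi-concentration cytotoxicity screen in KB-3-1 cells grown in DMEM lacking phenol red with 10% FBS. After 72 h at 37 °C with compound, ATP-dependent luminescence was recorded.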
SW480 rereplic = DNA re-replication induction in SW480 cells. Potency, µM (top dose mostly 46.1 µM), for the others: at the highest dose re-replication activation, actives largely listed as activators. SW480 DNA re-replication, Hoechst DNA content imaging, 48 h. hit rate 1.8% among 340,000; further: potency means the concentration at half of the fitted maximal effect; % of control where 0% means no effect; nearly all actives have a fitted effect of over 55% in size
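Quantitative HTS format with DMSO vehicle controls; 48 hr drug incubation at 37 C, then 40 min Hoechst staining and scanning imager measurement at 405 nm excitation.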
Numbers without * were called inactive; i = inactive; ? = inconclusive; / = no result given. Only some compounds are listed: those with a hit (about 9.9% of all), similar ones and a draw of the others. Unless noted, the call rests on the fitted dose curve; in most records, active means well fitted curve in the direction sought with a large enough effect; inconclusive means small, poorly fitted or top-dose-only effect, or another doubt; inactive means no such curve, though single readings can be large; an effect the other way counts as inactive or inconclusive.

SMILES	IL1B secr inh	MCF10A rereplic	KB-V1 MDR tox	KB-3-1 tox	SW480 rereplic
CCc1ccc(NC(=O)c2ccc3[nH]c(C)c(C)c3c2)cc1	/	/	i	i	/
Cc1ccc2c(c1)nnn2C1CCN(S(=O)(=O)c2ccc(C(=O)N(C)C3CCCCC3)cc2)CC1	-73*	21%	?	?	8%
Cc1ccc(NC(=O)CC2Sc3ccccc3NC2=O)c(C)c1 (stereo not given)	/	/	?	16µM*	/
COc1ccc(/C=N/NC(=O)c2cccnc2)cc1COc1ccc(NC(C)=O)cc1	76	4.1µM*	?	i	8.2µM*
CC(C)(C)c1cc(C(=O)NN)n(Cc2ccc(F)cc2)n1	44	17%	i	?	?
CCc1c(O)nc(SCC(=O)Nc2ccccc2)n(-c2ccccc2)c1=O	28	3.7µM*	i	i	21µM*
CC(/C=N/n1c(-c2ccco2)n[nH]c1=S)=C\c1ccco1	0	-2%	i	i	-6%
CN(CC(=O)NC(=O)NCc1ccco1)Cc1nc2ccccc2c(=O)[nH]1	0	?	i	i	5.2µM*
COc1cc(/C=C/c2ccc3ccccc3n2)cc(OC)c1OC	/	/	?	2.6µM*	/
CC1(C)Cc2ccccc2C(/C(=N/O)C(N)=O)=N1	0	-14%	i	i	?
Cc1ccc2nc(NC(=O)C3CCN(S(=O)(=O)c4cccnc4)CC3)sc2c1	-16	10%	?	?	0%
CCCCNC(=O)c1ccc(Cn2c(=S)[nH]c3c([nH]c4ccc(OC)cc43)c2=O)cc1	18	16µM*	i	?	?
CC(OC(=O)c1ccc(NC(=O)CC#N)cc1)C(=O)NC(c1ccccc1)c1ccccc1 (stereo not given)	3	2%	i	i	1%
Cc1c(N=C/C=C2\N(C)c3ccccc3C2(C)C)c(=O)n(-c2ccccc2)n1C	-5	-7%	i	i	0%
CSc1ccc2nnc(-c3cccc(F)c3)n2n1	7	0%	13µM*	i	-9%
CCCCn1c(SCC(=O)N2CCOCC2)nc2ccccc2c1=O	-1	-5%	i	i	-18%
Cc1c(Cl)cccc1Nc1nc(N)nc(CSc2ncccn2)n1	-19	18%	18µM*	i	?
COC(=O)C1=C(C(=O)OC)C(C(=O)OC)C(C(=O)OC)C(C(=O)OC)(C(=O)OC)C(C(=O)OC)=C1C(=O)OC (stereo not given)	-100*	?	?	i	?
COc1cc(C(=O)NCC2CCCO2)ccc1OCc1ccc(Cl)cc1Cl (stereo not given)	-86*	16%	?	i	-31%
CCN(CC)c1nc(Nc2ccccc2)nc(Oc2ccc(=O)n(C)n2)n1	-7	?	6.5µM*	?	-9%
Cn1ncc2c(N3CCN(c4ccccc4F)CC3)ncnc21	-3	2%	?	i	1%
COc1cc(NC(=O)Nc2nc(C(N)CCc3ccccc3)cs2)cc(OC)c1OC (stereo not given)	?	/	i	?	/
COc1ccc(CCNC(=O)CC2SC(N)=NC2=O)cc1OC (stereo not given)	0	-4%	i	i	?
CCOCCCn1c(=NC(=O)c2cccs2)c(C#N)cc2c(=O)n3cccc(C)c3nc21	49	9.2µM*	?	i	?
CCC(=O)Nc1ccc(S(=O)(=O)Nc2cccc(C)c2)cc1OC	33	?	18µM*	?	7%
SMILES	IL1B secr inh	MCF10A rereplic	KB-V1 MDR tox	KB-3-1 tox	SW480 rereplic
Cc1c(C(=O)N(C)Cc2cccc(F)c2)oc2c(Cl)cccc12	-8	?	i	i	?
COc1ccccc1C(=O)NCCC(=O)NCC1COc2ccccc2O1 (stereo not given)	-19	-13%	i	i	-6%
COc1cc(Cl)c(CN2CCCC(CO)(Cc3cccc(Cl)c3)C2)cc1OC (stereo not given)	11	?	?	?	?
Nc1ncnc2c1ncn2[C@@H]1O[C@H](CO)[C@@H](O)[C@H]1O	-2	-4%	i	i	8%
COc1ccc(CCN(C)C(=O)C2CCN(C(=O)Nc3ccccc3)CC2)cc1OC	24	-9%	i	i	-75%
CCOc1ccccc1OCC(=O)Nc1ccc2[nH]c(=O)[nH]c2c1	25	1%	16µM*	8.2µM*	3%
O=C(CSc1nc2ccc(Cl)cc2[nH]1)NCCc1ccc(Cl)cc1	-17	?	i	i	6%
O=C(Nc1ccc2c(c1)CCC2)c1cc(=O)[nH]c2ccccc12	13	-11%	i	i	3%
COc1cc(/C=C(/C#N)c2ccc(F)cc2)ccc1Oc1ccc([N+](=O)[O-])cn1	-54*	?	2.3µM*	?	-3%
CCN(CC)c1ccc2cc(-c3nc4ccccc4n3C)c(=O)oc2c1	33	?	0.41µM*	0.23µM*	0.58µM*
CC(C)c1nc2cc(C(=O)N3CCN(c4cnccn4)CC3)ccc2o1	1	?	/	/	-7%
Cn1c(SCc2ccc(Cl)cc2)nc(C(F)(F)F)cc1=O	-8	20%	16µM*	?	-3%
O=C(C1CCN(S(=O)(=O)N2CCC3(CC2)OCCO3)CC1)N1CCc2ccccc2C1	29	-4%	9.2µM*	i	-7%
O=C(NCCSCc1ccccc1Cl)C1CCN(S(=O)(=O)Cc2ccccc2)CC1	/	/	i	i	/
Cc1ccc(-n2c(-c3ccccc3)c[n+]3c2CCC3)cc1	-73*	12%	?	3.7µM*	1%
Cc1ccc(NC(=O)COC(=O)c2ccccc2Cl)cc1S(=O)(=O)N(C)C	2	-4%	i	i	-2%
Cc1cccc(Cn2cc3c(=O)n(CC(=O)Nc4ccc(C)c(F)c4)nc-3c3cc(F)ccc32)c1	/	/	i	i	/
CCC(=O)N1CCCC1(C)C(=O)Nc1ccc(C)c(C)c1 (stereo not given)	189	/	i	i	/
COc1cc(NC(=O)Nc2ccccc2OC)c(OC)cc1NC(=O)CN1CCCCC1	-4	-3%	i	?	-5%
Cc1ccc(-c2n[nH]c(=O)c3ccccc23)cc1S(=O)(=O)N(C)C	31	22%	i	i	-5%
Cc1nn(-c2ccccc2)nc1CNC(=O)C1CCC1	11	4%	i	i	-12%
CC(C)(C)c1ccc(OCC(=O)N/N=C/c2cc(Br)ccc2OC(=O)c2ccco2)cc1	43	2%	7.3µM*	?	13%
Cn1c(SCC(=O)NC2CC2)nnc1-c1cccs1	-13	2%	i	i	-5%

Assay outcomes as filed in PubChem BioAssay.
